High-throughput results deposited in PubChem BioAssay by Johns Hopkins Ion Channel Center.
KCNQ2 inh: blocks the rat KCNQ2 potassium channel; O88943; CHO-K1 KCNQ2, FluxOR thallium flux, 20 min; active compounds read low; B-score at 10 µM; 310,000 compounds, 1.1% hits;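 active = fluorescence ratio B-score at most minus 3 library SDs, with starting brightness B-score within 2 library SDs, cut at about -5.5 in these data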
KCNQ2 enhance: KCNQ2 (rat) channel potentiation; O88943; CHO-K1 KCNQ2, FluxOR thallium flux fluorescence; active compounds read high; B-score at 10 µM; 310,000 compounds, 0.54% hits; AID 2239;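 active = fluorescence ratio B-score at least 3 SD of library B-scores, with initial fluorescence B-score within 3 of them, cut at about 5.3 in these data; same plate scores as AID 2156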;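 also: B-score of peak minus minimum over baseline fluorescence ratio after K+ and Tl+ stimulus; positive B-score means potentiation of KCNQ2 with more thallium influx and brighter signal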
Kir21 confirm: confirmation of mouse Kir2.1 potassium channel inhibitors; shares compounds with KCNQ2 enhance; Kir2.1-expressing cells, FluxOR thallium flux fluorescence; active compounds read low; Tl flux remaining, % of negative control (active compounds read low), % at 10 µM; 2,300 compounds, 41% hits; AID 2032;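 active = Primary-screen hit whose thallium flux fell at least 3 control SD below untreated wells in both duplicates, with normal baseline fluorescence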;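 also: 0% = blank wells without stimulus and 100% = stimulated no-compound controls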
HEK293 Tl flux: counter-screen for Kir2.1 inhibitors: effect in parental HEK293 cells; shares compounds with KCNQ2 enhance; 2,300 compounds, 19% hits; FluxOR signal as % of negative control (100 = no effect), % at 10 µM; AID 2105; FluxOR thallium flux fluorescence; 0% = unstimulated blank wells;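 active = dye signal at least 3 control SD above or below untreated wells in both duplicates, raw fluorescence within 3, either direction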;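 also: percent is based on the flux ratio of peak minus minimum fluorescence over baseline F0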
CHO-K1 Tl ctr: parental CHO-K1 activity in KCNQ2 potentiator counter-screen; 1,200 compounds, 43% hits; shares compounds with KCNQ2 enhance; parental CHO-K1 cells, FluxOR thallium flux fluorescence; zero = vehicle mean+3SD, 100% = vehicle-minus-blank window; activity increase over 3SD of controls, % at 10 µM;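 active = signal rise of at least 3 SD above the untreated control mean, in both duplicate wells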;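 also: counter screen of KCNQ2 potentiator hits so any rise reflects channel-independent effects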
KCNQ1 sel pot: tests whether KCNQ2 potentiators also act on human KCNQ1; shares compounds with KCNQ2 enhance; CHO KCNQ1 stable, FluxOR thallium flux fluorescence; beyond 3SD, as % of vehicle-control signal; activation over 3SD threshold, % at 10 µM; 1,200 compounds, 28% hits; AID 2283;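 active = fluorescence ratio rise of at least 3 SD of vehicle wells above their mean, in both replicate wells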;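 also: 0% = vehicle mean plus 3 SD and 100% = vehicle minus unstimulated blank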
Target sequence (P51787 whole entry, looked up): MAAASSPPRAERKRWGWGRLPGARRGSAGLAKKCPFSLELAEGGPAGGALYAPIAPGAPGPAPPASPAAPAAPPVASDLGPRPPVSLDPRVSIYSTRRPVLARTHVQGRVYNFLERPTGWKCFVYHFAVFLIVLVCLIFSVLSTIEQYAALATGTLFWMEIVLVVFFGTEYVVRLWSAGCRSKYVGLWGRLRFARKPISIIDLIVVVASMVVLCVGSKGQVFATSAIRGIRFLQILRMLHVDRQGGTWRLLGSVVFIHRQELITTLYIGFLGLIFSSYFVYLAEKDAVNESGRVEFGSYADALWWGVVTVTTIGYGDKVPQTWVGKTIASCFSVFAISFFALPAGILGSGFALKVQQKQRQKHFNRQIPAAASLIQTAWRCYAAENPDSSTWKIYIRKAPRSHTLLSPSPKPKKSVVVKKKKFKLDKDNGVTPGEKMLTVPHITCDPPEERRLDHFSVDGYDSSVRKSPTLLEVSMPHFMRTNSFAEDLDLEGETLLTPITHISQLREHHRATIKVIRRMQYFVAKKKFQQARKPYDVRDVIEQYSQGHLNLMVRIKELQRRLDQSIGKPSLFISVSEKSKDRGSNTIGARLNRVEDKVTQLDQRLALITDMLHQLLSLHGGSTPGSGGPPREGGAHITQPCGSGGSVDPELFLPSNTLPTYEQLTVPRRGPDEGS
KCNQ2 pot confirm: rat KCNQ2 channel potentiator confirmation; 1,200 compounds, 68% hits; shares compounds with KCNQ2 enhance; potentiation, less the hit threshold, % at 10 µM; CHO-KCNQ2 cells, FluxOR thallium flux fluorescence;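 active = fluorescence ratio rising 3 SD or more over the vehicle control mean in both replicates, plus primary screen hit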;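 also: peak minus minimum thallium fluorescence divided by baseline after K/Tl stimulus; 0% = vehicle mean plus 3 SD and 100% = vehicle minus unstimulated blank difference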
Kir21 spec: selectivity of KCNQ2 potentiators: effect on mouse Kir2.1 | shares compounds with KCNQ2 enhance | HEK293 Kir2.1, FluxOR thallium flux fluorescence | activity over 3SD threshold, % at 10 µM | 1,200 compounds, 2% hits;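 active = fluorescence ratio rise of at least 3 SD above the vehicle-control mean, seen in both replicates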;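 also: 0% = vehicle mean plus 3 SD and 100% = vehicle minus no-stimulus blank window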
KCNQ2 W236L pot: KCNQ2 potentiators acting on retigabine-insensitive rat KCNQ2 W236L mutant | shares compounds with KCNQ2 enhance | CHO KCNQ2-W236L, automated patch clamp current | current increase over 3SD of negative controls (%), active compounds read high, % at 25 µM | 940 compounds, 10% hits;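 active = current increase at least 3 SD of the untreated controls above them in both duplicate recordings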
An asterisk follows results filed as active; i = inactive; . = no result shown. Compounds with a hit are over-represented: about 1.6% of the library has one in this group of screens.

SMILES	KCNQ2 inh	KCNQ2 enhance	Kir21 confirm	HEK293 Tl flux	others
CC(C)(C)c1ccc(OCCC(=O)Nc2ccc(N3CCOCC3)cc2N2CCOCC2)cc1	i	8*	.	.	CHO-K1 Tl ctr=-6;KCNQ1 sel pot=-37;KCNQ2 pot confirm=-16;Kir21 spec=-44
CCc1nc(C)cn1S(=O)(=O)c1cc(Br)c(C)cc1OC	i	.	35%*	i
CC1CN(c2ccccc2)CCN1C(=O)c1cc(COc2c(F)cccc2F)on1 (stereo not given)	i	1.3	.	.
COCCCNC(=O)c1cn(CC(C)C)c(=O)c2c1c1ccccc1n2C	i	0.05	.	.
CC(C)=CCC/C(C)=C/CC(C)(C)CNCCN1CCNCC1	i	.	i	i
CN(Cc1ccccc1)C(=O)c1cn(C)c2ccc(S(=O)(=O)N3CCCC3)cc2c1=O	i	1.2	.	.
CC1CCCC(C)N1CCNC(=O)CCc1nnc2n(Cc3ccccc3)c(=O)c3ccccc3n12 (stereo not given)	i	0.66	.	.
C=C(C)c1cccc(C(C)(C)NC(=O)Nc2nncs2)c1	i	.	.	.
O=C1CC(N2CCN(Cc3ccc(Cl)cc3)CC2)C(=O)N1CCc1ccccc1 (stereo not given)	i	5.8*	i	i	CHO-K1 Tl ctr=-9;KCNQ1 sel pot=-22;KCNQ2 pot confirm=22*;Kir21 spec=-53;KCNQ2 W236L pot=i
C[C@@H](C(=O)NCC1CC1)[C@@H]1C[C@@]1(C)[C@@H](NC(=O)OCc1ccccc1)c1ccccc1	i	.	.	.
O=C1N=C(N2CCCC2)S/C1=C\C=C\c1ccccc1	i	1.2	.	.
O=C(CCN1CCC(c2ccccc2)C1)c1ccccc1 (stereo not given)	i	.	.	.
CC(=O)C1=C(C)NC(SCC(=O)c2ccc(F)cc2)=C(C#N)C1c1ccco1 (stereo not given)	i	4.8	.	.
Cc1cc2ccc3ccccc3c2cc1CN(C)C	i	.	13%*	i
O=C1NC(CCc2ccccc2)C(=O)N1CCOc1ccccc1 (stereo not given)	i	0.21	.	.
O=C(Nc1cccnc1)c1ccccc1Oc1ccccc1	i	.	.	.
CCOC(=O)/C(C(=Nc1ccccc1)Nc1ccccc1)=C(\C)O	i	.	.	.
CCCN(C(=O)CCOc1ccc(C(C)(C)C)cc1)c1c(N)n(Cc2ccccc2)c(=O)[nH]c1=O	i	1	.	.
COC(=O)CSc1nc2c(c(-c3ccc(C)o3)c1C#N)CCCC2	i	22*	i	i	CHO-K1 Tl ctr=-21;KCNQ1 sel pot=-11;KCNQ2 pot confirm=41*;Kir21 spec=-37;KCNQ2 W236L pot=i
CC(=O)c1c(C)[nH]c(-c2ccccc2)nc1=S	i	6*	i	168%*	CHO-K1 Tl ctr=41*;KCNQ1 sel pot=-4;KCNQ2 pot confirm=-2;Kir21 spec=-24;KCNQ2 W236L pot=i
COc1cccc(OC)c1C(=O)Nc1ccccc1NC(=O)c1c(OC)cccc1OC	i	0.06	.	.
NC(=O)Cn1nnc(-c2ccc(CN3CCCCC3)cc2)n1	i	1.1	.	.
CCCCCCCCC/C(=N\O)c1ccccn1	i	24*	i	66%*	CHO-K1 Tl ctr=-25;KCNQ1 sel pot=-4;KCNQ2 pot confirm=20*;Kir21 spec=-42;KCNQ2 W236L pot=i
CCC1(c2ccc(Cl)cc2)NC(=S)N(c2ccc(C)c(C)c2)N1 (stereo not given)	i	29*	i	537%*	CHO-K1 Tl ctr=21*;KCNQ1 sel pot=-10;KCNQ2 pot confirm=68*;Kir21 spec=-3
CCC(=O)N1c2ccc(S(=O)(=O)NCCc3ccc(OC)c(OC)c3)cc2CC1C (stereo not given)	i	.	.	.
SMILES	KCNQ2 inh	KCNQ2 enhance	Kir21 confirm	HEK293 Tl flux	others
COc1cccc(OC)c1C(=O)Nc1ccc(N2CCCC2)cc1	i	0.05	i	i
Cc1ccc(CNS(=O)(=O)c2ccc(-n3cnnn3)c(C)c2)cc1	i	0.38	.	.
Cc1ccc(NC(=O)CNC(=O)CC23CC4CC(CC(C4)C2)C3)c(O)c1	i	10*	i	i	CHO-K1 Tl ctr=-6;KCNQ1 sel pot=-17;KCNQ2 pot confirm=25*;Kir21 spec=-23;KCNQ2 W236L pot=i
O=C(Nc1c(-c2ccccc2)nc2ccccn12)c1ccco1	i	0.57	.	.
O=C(NC(=S)N1CCc2ccccc21)c1ccccc1Cl	i	8.9*	i	i	CHO-K1 Tl ctr=14*;KCNQ1 sel pot=-12;KCNQ2 pot confirm=62*;Kir21 spec=-14;KCNQ2 W236L pot=i
Cc1nn(C(C)C(=O)NCCCN2CCCCCC2)c(=O)c2c1sc1ccccc12 (stereo not given)	i	.	.	.
Cc1ccc(-c2cc(C(=O)O)c3cc(Br)ccc3n2)o1	i	1.7	.	.
Cc1nnc(SCC(=O)Nc2cc(C(F)(F)F)ccc2N2CCOCC2)o1	i	0.41	.	.
CCCCCCOc1ccc(/C(C)=N/NC2=NCCN2)cc1[N+](=O)[O-]	i	0.72	.	.
COC(=O)C1=C(C)N(Cc2ccccc2)C(=NCc2cc(OC)c(OC)c(OC)c2)N[C@H]1c1cccc(F)c1	i	.	.	.
CCN(CC)c1ccc(/C=C/c2ccc3ccc(OC)cc3[n+]2CC)cc1	-7.6*	-7.6	i	i
COc1cc(C2NC(=S)NC(C)=C2C(=O)Nc2cc(C)cc(C)c2)ccc1O (stereo not given)	i	.	.	.
COC(=O)C(C)Sc1nc2ccsc2c(=O)n1Cc1ccccc1 (stereo not given)	i	.	.	.
CCOc1cnn(-c2cc(Oc3ccc(C)cc3)ncn2)c(=O)c1Cl	i	0.83	.	.
Cc1nn2c(N3CCOCC3)cc(C(C)C)nc2c1-c1ccccc1	i	.	.	.
O=C(Cc1ccccc1)N/N=C/c1cc(Br)cc(Cl)c1O	i	6.1*	i	i	CHO-K1 Tl ctr=4.8*;KCNQ1 sel pot=-20;KCNQ2 pot confirm=20*;Kir21 spec=-34;KCNQ2 W236L pot=25%*
C/C(=N\O)C(=O)C(CN1CCCCC1)CN1CCCCC1	i	6*	i	i	CHO-K1 Tl ctr=-6;KCNQ1 sel pot=35*;KCNQ2 pot confirm=-2;Kir21 spec=-31
Cc1nc(N2CCN(Cc3ccc4c(c3)OCO4)CC2)nc2c1C(=O)CC(c1ccco1)C2 (stereo not given)	i	.	.	.
O=C(NN1CC(C(=O)OCc2ccc(Br)cc2)CC1=O)c1ccccc1 (stereo not given)	i	9.7*	i	i	CHO-K1 Tl ctr=13*;KCNQ1 sel pot=-17;KCNQ2 pot confirm=55*;Kir21 spec=-27;KCNQ2 W236L pot=3.6%*
CCN(Cc1ccccc1)S(=O)(=O)c1cc(C(=O)NCC2CCCCC2)ccc1OC	i	.	.	.
O=C(c1ccsc1)N1CCCC(Nc2cccc(F)c2)C1 (stereo not given)	i	.	.	.
O=[N+]([O-])c1ccc(S(=O)(=O)c2ccccc2)nc1	-5.9*	-5.9	i	70%*
N=c1n(CCN2CCCCC2)c2ccccc2n1CC(O)c1cccc(Br)c1 (stereo not given)	i	.	40%*	i
Cc1cccc(NC(=O)CC(=O)Nc2cccc(C)c2)c1	i	.	.	.
CCCOc1ccc(CCC(=O)N/N=C/c2ccco2)cc1	i	1.3	.	.
Cc1ccc(COCC(CC(C)C)N2CCN(C(=O)c3cccc(C(F)(F)F)c3)CCC2=O)cc1 (stereo not given)	i	.	.	.
O=C(CCC(=O)N1CCOc2ccc(Cl)cc21)NCCCN1CCN(c2ccccc2F)CC1	i	1.1	.	.
